Compound activity (PubChem BioAssay)
Mtb bLac sens: beta-lactam sensitization of Mtb H37Rv. M. tuberculosis H37Rv growth with meropenem, percent inhibition. inhibition, % at 25 µM. 330,000 compounds, 0.27% hits. AID 434955; call rule not given here;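 further: growth measured after seven days incubation then overnight dye step; 0% = bacteria only wells and 100% = bacteria with antibiotic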
Mtb UGM inh: blocks M. tuberculosis UGM enzyme; purified UGM, fluorescence polarization probe displacement; inhibition, % at 10 µM; 320,000 compounds, 0.06% hits; in the data active means inhibition above about 10%, passing the limit was not always enough; inconclusive means no clear call, values can overlap the other calls
GDH-TPI counter-1: GDH-TPI coupled enzyme inhibition counter-screen; GDH-TPI coupled enzyme counterscreen, NADH absorbance; inhibition, % at 4.8 µM; 360,000 compounds, 1.2% hits; AID 588335; in the data active means inhibition above about 30%;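 further: 0% = DMSO wells and 100% = wells lacking the enzyme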
Rv3671c inh: inhibitors of M. tuberculosis serine protease Rv3671c; P9WHR9; inhibition, % at 5.96 µM; 320,000 compounds, 0.048% hits; in the data active means inhibition above about 38%;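 further: extracellular domain of Rv3671c used as enzyme; 0% = enzyme with DMSO and 100% = no enzyme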
RecA splice inh: inhibitors of M. tuberculosis RecA intein splicing; P9WHJ3; cell-free RecA intein splicing, fluorescence; inhibition, % (concentration not given with the values); 290,000 compounds, 0.75% hits; AID 2221; in the data active means inhibition above about 30%; inconclusive means no clear call, values can overlap the other calls;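 further: 0% = vehicle wells and 100% = reference inhibitor control wells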
Target sequence (P9WHJ3 whole entry, looked up, canonical isoform): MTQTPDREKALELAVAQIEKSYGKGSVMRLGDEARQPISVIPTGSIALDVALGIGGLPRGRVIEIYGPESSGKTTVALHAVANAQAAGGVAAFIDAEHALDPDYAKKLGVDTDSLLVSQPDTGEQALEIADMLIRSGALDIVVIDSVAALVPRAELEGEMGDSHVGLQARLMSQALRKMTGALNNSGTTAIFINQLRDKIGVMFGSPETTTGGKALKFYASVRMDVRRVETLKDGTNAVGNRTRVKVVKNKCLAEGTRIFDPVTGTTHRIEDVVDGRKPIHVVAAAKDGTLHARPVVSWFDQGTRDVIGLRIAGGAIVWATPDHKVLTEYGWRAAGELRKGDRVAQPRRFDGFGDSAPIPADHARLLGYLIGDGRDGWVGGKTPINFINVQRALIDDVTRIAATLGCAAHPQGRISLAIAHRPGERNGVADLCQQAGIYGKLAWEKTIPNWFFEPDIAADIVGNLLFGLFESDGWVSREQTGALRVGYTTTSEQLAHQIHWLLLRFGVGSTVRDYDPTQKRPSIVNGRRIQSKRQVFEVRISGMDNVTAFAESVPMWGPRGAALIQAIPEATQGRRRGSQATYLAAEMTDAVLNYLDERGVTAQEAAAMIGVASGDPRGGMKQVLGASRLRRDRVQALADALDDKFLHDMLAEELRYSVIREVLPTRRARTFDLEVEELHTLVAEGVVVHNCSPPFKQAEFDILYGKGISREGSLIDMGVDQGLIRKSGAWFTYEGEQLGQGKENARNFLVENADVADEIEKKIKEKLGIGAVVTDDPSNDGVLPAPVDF
Mtb FBA inh: inhibits M. tuberculosis FBA enzyme. purified M. tuberculosis FBA, fluorescence read-out. inhibition, % at 1 µM. 360,000 compounds, 2.3% hits;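 further: 0% = vehicle and 100% = reference inhibitor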
Mtb FBA inh conf: Mtb FBA inhibition, confirmed | shares compounds with Mtb FBA inh | purified M. tuberculosis FBA, fluorescence read-out | inhibition, % at 1 µM | 5,600 compounds, 78% hits | AID 651616;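 further: 0% = vehicle wells and 100% = reference inhibitor wells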
GDH-TPI counter-2: inhibits GDH-TPI coupling enzymes, flagging Mtb FBA hits. shares compounds with Mtb FBA inh. GDH-TPI coupled enzyme counterscreen, fluorescence. inhibition, % at 1 µM. 5,600 compounds, 81% hits. AID 652141; in the data active means inhibition above about 10%
* = called active by the depositor; i = inactive; ? = inconclusive; / = not tested or not shown; + = active, no number. Sampled rows, rich in hits. Any-hit rate of the full collection: about 4%. Unless noted, no stated cut-off is given here; in the data, active means inhibition above about 27%; inactive means the rest.

SMILES	Mtb bLac sens	Mtb UGM inh	GDH-TPI counter-1	Rv3671c inh	RecA splice inh	Mtb FBA inh	Mtb FBA inh conf	GDH-TPI counter-2
Cc1nn(-c2ccccc2)c2sc(C(=O)OC3CCOC3=O)cc12 (configuration not stated)	-5.1	3.5	3.2	-0.6	-2.1	56.0*	30.9*	20.2*
CC1(C(=O)O)Oc2cccnc2NC1=O (configuration not stated)	0.7	-0.9	1.0	1.9	-2.0	1.2	/	/
COc1ccc(S(=O)(=O)N(C)C[C@@H]2OCc3cnnn3CCCC(=O)N([C@H](C)CO)C[C@@H]2C)cc1	/	/	3.3	/	/	-1.5	/	/
NC(=O)c1ncn([C@@H]2O[C@H](CNCc3cccc(OC4CCCC4)c3)[C@@H](O)[C@H]2O)n1	/	/	3.8	/	/	-1.4	/	/
Cc1cccc(NC(=O)COC(=O)c2nn(C)c(=O)c3ccccc23)c1C	4.0	-3.2	-8.8	0.1	/	-0.5	/	/
COc1ccc(-c2c(C#N)c(N)n(N)c(=O)c2C#N)cc1Cl	5.3	2.6	13.1	-3.2	-1.0	3.5	/	/
CCOc1cc(-c2nc3c(C)cccn3c2NCC2CCCO2)ccc1O (configuration not stated)	-3.6	-2.6	19.1	1.9	-65.5	83.9*	130.8*	108.1*
CCOC(=O)N1CCC(NC(=O)C2CCN(c3ccc(N4CCOCC4)nn3)CC2)CC1	6.7	0.0	13.0	0.4	-5.6	30.6*	123.3*	106.6*
N=C1C2=C3Sc4ccccc4N3CCCC2=NN1c1cccc(S(=O)(=O)O)c1	-3.4	0.1	24.1	-8.6	4.1	4.1	/	/
Cc1cc(=O)oc2cc(OCC(=O)OCC(=O)Nc3ccccc3C(C)C)ccc12	3.4	-0.8	10.0	-9.5	0.1	25.5	/	/
FC(F)(F)c1cccc(CNC(=S)Nc2ccccc2)c1	4.4	1.0	6.8	-15.4	2.0	3.8	/	/
O=C(CN1C(=O)/C(=C/c2ccccc2F)Sc2ccccc21)NCC1CCCO1 (configuration not stated)	16.5	0.3	3.5	2.6	-2.7	-0.6	/	/
COc1ccc(-c2cc(C(F)(F)F)n3nc(C(=O)NCCCn4ccnc4)cc3n2)cc1	-10.3	1.0	6.7	1.4	-28.5	48.2*	0.6	-1.4
Cc1cc(=O)oc2cc(OCC(=O)NC3(C#N)CCCCC3)ccc12	/	/	11.5	/	/	77.1*	58.4*	57.6*
O=c1ccc2ccccc2n1Cc1cccc(F)c1	1.7	-0.2	10.9	13.6	2.1	2.0	/	/
C[C@H](O)[C@@H]1C(=O)N2CCc3c([nH]c4ccccc34)[C@@H]2C[C@@H]1N(C)C(=O)Nc1cc(Cl)cc(Cl)c1	/	/	18.6	/	/	30.1*	+	+
CCOC(=O)CNC(=O)N(C)[C@H]1C[C@H]2c3[nH]c4ccccc4c3CCN2C(=O)[C@H]1[C@H](C)O	/	/	/	/	/	15.5	/	/
COc1ccc2c(c1)c1ncn(CCN3CCCCC3)c(=O)c1n2C	8.9	3.5	10.4	1.5	-1.4	100.3*	107.2*	87.8*
Cc1nc(N2CCC(C)CC2)c2c(C)c(C(=O)Nc3ccc(C(F)(F)F)cc3)sc2n1	4.7	0.9	13.2	-24.4	0.8	33.9*	0.9	-1.0
O=C(CNC(=O)C1CCCCC1)OCc1cc(=O)oc2ccc3ccccc3c12	2.8	-1.8	10.1	9.1	-1.3	43.4*	2.9	-2.8
CCOC(=O)c1c(NC(=O)C2C3CCC(O3)C2C(=O)O)sc2c1CCCC2 (configuration not stated)	0.8	1.3	0.3	9.1	0.4	8.4	/	/
CC1Cc2c([nH]c3ccccc23)C(=O)N1 (configuration not stated)	1.7	3.9	8.6	-4.1	0.8	32.2*	+	148.2*
CC(=O)Nc1ccc(C2Nc3ccccc3C(=O)N2C2CCCCC2)cc1 (configuration not stated)	-1.8	-1.1	4.2	-4.4	1.3	61.5*	2.5	2.0
O=C(Oc1cccc(C(=S)N2CCOCC2)c1)c1ccc([N+](=O)[O-])cc1[N+](=O)[O-]	57.7	-2.6	5.2	2.2	4.8	0.7	/	/
O=C(Nc1nc2nc(-c3ccccc3)cc(-c3ccccc3)n2n1)c1ccco1	-13.3	2.9	28.0	-19.5	3.1	43.2*	132.2*	97.8*
SMILES	Mtb bLac sens	Mtb UGM inh	GDH-TPI counter-1	Rv3671c inh	RecA splice inh	Mtb FBA inh	Mtb FBA inh conf	GDH-TPI counter-2
Cc1cc(=O)oc2cc(OCC(=O)N3CC(=O)Nc4ccccc43)c(Cl)cc12	-5.6	-4.2	11.2	-0.1	/	22.3	/	/
Cc1cccc(C)c1C(O)c1ncc(-c2cccc3ccccc23)[nH]1 (configuration not stated)	/	/	9.3	/	/	56.5*	5.3	-1.1
Cc1ccc(SCC(=O)OCC(=O)NCCc2ccc(S(N)(=O)=O)cc2)c(C)c1	6.3	6.0	-2.6	0.5	/	-1.6	/	/
COC(=O)c1cc(=O)c2cccc(OC)c2[nH]1	32.3	-3.6	16.2	8.1	-11.2	43.3*	+	+
COc1cccc(NC(=S)N(CCC(C)C)C2CCN(C(C)=O)CC2)c1	4.7	-0.4	4.4	0.4	-0.2	-1.4	/	/
O=S1(=O)CC(N2CCN(c3ccccn3)CC2)CN1Cc1ccccc1 (configuration not stated)	/	/	/	/	/	3.8	/	/
Cc1cccc(-c2nc(C#N)c(NCC3CCCO3)o2)c1 (configuration not stated)	-7.5	-0.7	-8.4	7.2	-2.5	33.9*	108.5*	87.6*
Cc1cc(OCC(=O)NC(Cc2ccc(Cl)cc2)C(=O)O)c2c(C)c(C)c(=O)oc2c1 (configuration not stated)	0.5	3.3	12.8	-1.1	-2.3	60.0*	185.7*	143.4*
COCCCNc1ccn2nc(-c3ccc(Cl)cc3)cc2n1	/	/	13.7	/	/	33.5*	86.7*	76.2*
COc1ccc(/C=C2\SC(=O)N(CCC(=O)Nc3ccc(S(=O)(=O)Nc4nccs4)cc3)C2=O)cc1	-4.5	/	27.2	-354.7	-2.8	-4.1	/	/
CC1(C)Cc2c(c(-c3ccco3)nc3sc4c(NCCO)ncnc4c23)CO1	0.0	-2.9	29.8	-6.0	-2.5	44.0*	135.2*	101.2*
Cc1ccc(S(=O)(=O)NC(Cc2ccccc2)C(=O)O)cc1C (configuration not stated)	4.6	-0.2	-11.4	-0.6	-0.6	0.9	/	/
CCCc1[nH]nc2c1C(c1cccnc1)C(C#N)=C(N)O2 (configuration not stated)	-10.2	0.4	2.5	-1.3	/	-1.9	/	/
COc1ccc2nc(SCC(=O)O)nc(C)c2c1	4.6	0.2	3.1	-1.7	/	38.9*	101.5*	90.0*
C/C=C(\C)C(=O)O[C@H](c1cc2ccc(=O)oc2cc1OC)[C@@H](O)C(C)(C)O	-3.7	3.8	18.1	-0.5	/	39.7*	90.1*	57.8*
COc1cccc(CN2CC(C(=O)NCCc3cn4cccnc4n3)CCC2=O)c1 (configuration not stated)	/	/	2.6	/	/	47.1*	101.9*	71.1*
COCCn1nnnc1CN(Cc1ccco1)Cc1cc2cc3c(cc2[nH]c1=O)OCO3	-1.5	1.2	22.4	-5.6	-12.0	47.7*	+	+
Cc1cn(C2CC(OC(=O)C(C)C)C(CO)O2)c(=O)[nH]c1=O (configuration not stated)	8.1	-1.6	-1.3	-14.1	/	-0.4	/	/
COc1cccc(/C=C/C(=O)N2CCN(S(=O)(=O)c3ccccc3)CC2)c1OC	-1.3	0.1	9.9	-9.0	1.4	0.5	/	/
Cc1cnc(CNC(=O)C2(C)CCCN2CC(C)C)cn1 (configuration not stated)	/	/	3.6	/	/	-1.7	/	/
